The text below walks through data of PubChem BioAssay (NCI).

Compounds without any hit were thinned out: in the full panel of roughly 83,000, 20% have a hit.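 Note: values are percent growth. 100 is the growth of untreated cells, values between 100 and 0 indicate rising inhibition; between -100 and 0 indicates cell death.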 Active and inactive are the calls of the source. Rule for the calls: active = growth percent below 10; inactive = the rest.

This test concerns BT-549 breast. As to the kind of experiment: NCI-60 one-dose screen, 48 h (100 = growth as untreated, 0 = no growth, -100 = all killed). As to conditions: 10 µM unless noted.
Take `Cc1[nH]c(-c2cc(N)ccc2Cl)c2c1C(=O)CCCC2`: the growth was 49.8% (inactive). As for `COc1ccc(/C=C\c2cc(OC)c(OC)c(OC)c2)cc1OC(=O)c1cccc(Cn2cc(CCOC(=O)[C@H](N)Cc3cn(C)c4ccccc34)nn2)c1`, the figure is 3.82% (active); as for `CC1CCNC(C)C1` (centres undefined), 105% (inactive). As to `Clc1ccc2c(NCCNc3nc(N4CCOCC4)nc4ccccc34)ccnc2c1`, the growth is 93.5% (inactive). Consider `CNC(=O)c1cc(Oc2ccc(NC(=O)Nc3ccc(Cl)c(SC)c3)c(F)c2)ccn1`, for which the growth is 64.7% (inactive). The same measure for `O=Nc1c(O)c(Cl)cc2ccccc12`: 83.7% (inactive). The same measure for `COc1ccc(-c2nc3ccc(-c4nc5ccc(N6CCN(c7ccncc7)CC6)cc5[nH]4)cc3[nH]2)cc1OC`: 39.4% (inactive); for `COc1cc(/C=C/c2cc(O)c3cc(C(C)=O)c(=O)oc3c2)cc2c1O[C@]1(C)CC[C@@H](O)C(C)(C)[C@H]1C2`: 35% (inactive). The same measure for `COc1ccc(/C=C/c2nc3ccccc3nc2/C=C/c2ccc(OC)cc2)cc1`: 104% (inactive); for `CN(C)CCCNc1c2ccccc2nc2ccccc12`: 72.6% (inactive). Regarding `O=C(Nc1ccc(Cl)cc1)c1cc2cc(F)ccc2cc1O`, the growth is 1.77% (active). On to `Cc1ccc(C2=NN3C(C2)c2cc(Br)ccc2OC32CCN(Cc3ccccc3)CC2)o1` (centres undefined), for which the growth is 92.4% (inactive). In the case of `O=C(CCN1C(=O)/C(=C/c2ccc(Cl)cc2)SC1=S)NCCCN1CCOCC1`, the growth was 106% (inactive). Take `C#CCOc1ccc2ncnc(N3CCN(C(=O)CCl)CC3)c2c1`: the growth is 56.8% [8.25 µM] (inactive).

`Cc1ccc(C(SCC(N)C(=O)O)(c2ccccc2)c2ccc(C)cc2)cc1` (centres undefined): the growth was 30.6% (inactive). `Cc1cc(Nc2ccc(C)c(Cl)c2)n2nc(C(F)(F)F)nc2n1`: the growth was 69.6% (inactive). As to `COc1ccccc1NS(=O)(=O)c1ccc2oc(SC(C)C)nc2c1`, the growth was 87.6% (inactive). Take `CCN1CCN(c2nc(NCCCNc3ccnc4cc(Cl)ccc34)c3ccccc3n2)CC1`: the growth was 68.7% (inactive). For `CCc1nnc(CNc2ccc(Cl)cc2)o1`, the growth is 96.4% (inactive). The same measure for `CCOC(=O)c1c(C)oc2ncnc(N3CCN(C(=S)Nc4ccccc4)CC3)c12`: 92.4% (inactive); for `C=C1c2nc3ccccc3n2C=C(c2cccc(Cl)c2)N1Cc1ccc(OC)cc1`: -1.26% (active). `COc1ccc(/C=C/C(=O)c2ccc(O)c(CN3CCN(c4cc5c(cc4F)c(=O)c(C(=O)O)cn5C4CC4)CC3)c2)cc1`: the growth was 17.7% (inactive).

Regarding `O=C1NC(=Nc2ccc(O)cc2)S/C1=C\c1cccc(Cl)c1`, the growth is 64.9% (inactive). The same measure for `N#Cc1c(-c2ccc(Cl)cc2)nc(N/N=C/c2cccc(Br)c2)nc1N1CCOCC1`: 101% (inactive). As to `COc1ccc(N=Nc2nccs2)c(O)c1`, the growth was 74.1% (inactive). As for `O=C1/C(=C/C(Cl)=C/c2ccccc2)SC(=S)N1CCc1ccc(O)cc1`, the figure is 11.6% (inactive); as for `COc1cc(/C=C/C(=O)c2cccnc2Nc2ccc(F)cc2)cc(OC)c1OC`, 39.5% (inactive).

On to `O=C1Nc2ccc(Br)cc2C12Oc1ccccc1C1CC(c3ccc(F)cc3)=NN12` (centres undefined), for which the growth was 91.8% (inactive).

As for `CSc1nc(Nc2cccc(NC(=O)CCl)c2)c(C#N)c(-c2cccc([N+](=O)[O-])c2)n1`, the growth is 14.3% (inactive).

Take `c1csc(C2=NN3C(C2)c2ccccc2OC3c2ccncc2)c1` (centres undefined): the growth was 92.4% (inactive). With `CCCn1c(=O)[nH]c(N)c([C@H]2c3ccccc3Oc3[nH]c(=O)n(CCC)c(=O)c32)c1=O`, the growth is 42.8% (inactive).

For `COc1cccc(-c2nc3sccn3c2-c2ccnc(NCCCNS(=O)(=O)c3cccc(F)c3)c2)c1`, the growth was 6.32% (active). `CCCCC/C(C=C(C#N)C#N)=C/c1ccccc1`: the growth is 69.3% (inactive). The same measure for `C=C(C)C1CC(O)C2(C)CCCC3C2C1CC(C)C3(C)CC/C(C)=C/C(O)C1CCC(=O)c2c(OC)cc(OC)cc21` (centres undefined): 60.4% (inactive); for `O=C1CC(=NCC(=O)n2c(-c3ccccc3)nc3ccccc32)NN1`: 107% (inactive). As for `Clc1ccc2c(NCCCNc3nc(-n4ccnc4)nc4ccccc34)ccnc2c1`, the growth is 82.8% (inactive).

Turning to `CN(CCCCCl)P(=O)(OCc1ccc([N+](=O)[O-])o1)C(F)(F)c1ccc(CC(=O)NC[C@@H](O)/C=C\[C@@H](O)[C@H](CO)Cc2ccccc2)cc1` (some centres undefined), the growth was 90.7% (inactive). Consider `O=C1Nc2c(ccc(Cl)c2Cl)/C1=C\c1ccc(C(F)(F)F)cc1`, for which the growth was 75.2% (inactive). Regarding `O=C1CSC(=S)N1CCc1ccc(O)cc1`, the growth was 105% (inactive).
